Experimental findings from publication PMC6212790, “How bacterial xenogeneic silencer rok distinguishes foreign from self DNA in its resident genome” are described below.

In all, about 33,000 sequences were measured (“e-score”: median about -0.037, highest 2% from about 0.34 on). For the sample, the highest values were picked, then their nearest neighbours and some sequences at random.

The assay deals with T1, GST-Rok (full length) (Bacillus subtilis subsp. subtilis str. …, UniProt O34857 1-191).
T1 sequence: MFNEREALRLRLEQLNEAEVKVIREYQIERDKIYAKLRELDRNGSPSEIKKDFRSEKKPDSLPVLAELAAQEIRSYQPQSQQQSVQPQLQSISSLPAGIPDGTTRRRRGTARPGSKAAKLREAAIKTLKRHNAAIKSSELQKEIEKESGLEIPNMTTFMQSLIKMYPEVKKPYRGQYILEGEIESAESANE
Briefly: protein binding microarray; Rok is a gene silencer of Bacillus subtilis; high values mean tight binding. The settings on record: protein: recombinant; tags: GST (pTH5325, pDEST15-Magic modified); dsDNA, one strand shown. In outline: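 Every oligonucleotide joins a 25-mer constant primer to a 35-mer variable part drawn from a de Bruijn sequence of order 10, so each non-palindromic 8-mer appears at least 32 times and each palindromic 8-mer 16 times. The preference for every 8-mer is reported as a unitless, rank-based enrichment score (E-score). This score spans 0.5 for the most favored 8-mer to −0.5 for the most disfavored.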
On to AGTGGGCA, for which the binding signal was -0.0765 E-score.

Turning to ACGAACTG, the binding signal was 0.0336 E-score. Take ATCAATGA: the binding signal is 0.0966 E-score. To GCGGTAGA belongs 0.337 E-score. The same measure for CCTAATTC: 0.0288 E-score; for AGATATAG: 0.151 E-score. To AGTCAGCC belongs -0.00495 E-score; to AGAAACAT, 0.155 E-score; to AATATATT, 0.41 E-score. ATAGTAGC: the binding signal stood at 0.315 E-score. The same measure for AATGGTAG: 0.398 E-score; for AAACATAT: 0.316 E-score. Turning to AGTCTCTA, the binding signal was 0.0503 E-score. GGGTAGCA: the binding signal was determined as -0.00107 E-score. Turning to AAATAATA, the binding signal is 0.312 E-score. To TAAATTTA belongs 0.361 E-score. The same measure for AACTAGGG: -0.00258 E-score; for AGGTAGGC: -0.115 E-score; for AAAAACTT: -0.0545 E-score. To ATAAGAGA belongs -0.0183 E-score.

In the case of ACTACTAC, the binding signal amounted to 0.4 E-score. The same measure for ATCTACCC: 0.25 E-score.

In the case of AATACCTA, the binding signal was 0.267 E-score. As to AGTAAATA, the binding signal was 0.387 E-score.

Turning to TACTATGA, the binding signal is 0.228 E-score. As for ACATATGT, the binding signal came out at 0.401 E-score. To ATATCCGG belongs 0.237 E-score; to CTAAACTA, 0.336 E-score; to ATCTTTCG, 0.109 E-score. The same measure for AAAATAAA: 0.199 E-score; for ATATCCTA: 0.36 E-score. The same measure for CATTTCGG: 0.0631 E-score. In the case of GATTATAA, the binding signal stood at 0.208 E-score. To AGGCAACG belongs -0.102 E-score. To ACTACTAG belongs 0.346 E-score; to ACATTAAA, 0.108 E-score. The same measure for GCGGTAGC: 0.0476 E-score; for CCAATTGC: 0.145 E-score; for CAGGTGCA: -0.198 E-score.

Turning to ATAAAATA, the binding signal was 0.426 E-score. To CCTCTTGA belongs -0.196 E-score; to CAATTCTA, 0.278 E-score. To CTGAATTA belongs 0.134 E-score; to ATAGACTA, 0.186 E-score. In the case of AAGTCGCC, the binding signal was -0.0852 E-score. Take AAATATAT: the binding signal turned out to be 0.429 E-score.

As to TATATGGA, the binding signal is 0.343 E-score. The same measure for CATAATAA: 0.252 E-score; for GAAAAATA: 0.279 E-score.

For the sequence AGGTCTGG, the binding signal was -0.0443 E-score. To ATAAACTG belongs 0.175 E-score; to AATTTCGA, 0.352 E-score; to CAAACTAA, 0.378 E-score. To ATCGTCCA belongs -0.0609 E-score; to ATAGATAC, 0.331 E-score. Consider AGTAGCTA, for which the binding signal was 0.386 E-score. The same measure for GTCTACAC: -0.0482 E-score; for GTACGATA: 0.252 E-score. To GTATAAAA belongs 0.343 E-score; to ACACTACA, 0.276 E-score.

In the case of CCGGCTGA, the binding signal is -0.0957 E-score. The same measure for AAATGTAT: 0.281 E-score.

As for ATAGATTA, the binding signal is 0.301 E-score. With AAATAGTA, the binding signal turned out to be 0.42 E-score. To AAAATACG belongs 0.303 E-score. To ATACTAGG belongs 0.225 E-score. With ATTGTTCA, the binding signal worked out at 0.126 E-score. In the case of CGTAGATC, the binding signal was found to be 0.21 E-score. To ATAATAAA belongs 0.297 E-score; to ATACATAA, 0.316 E-score.

In the case of GGAGCAGA, the binding signal was -0.132 E-score. Take GTATATAA: the binding signal was 0.278 E-score. The same measure for TAAACCTA: 0.181 E-score; for GATAGCTA: 0.35 E-score. Turning to CAGATATA, the binding signal is 0.165 E-score. To AGTAGATG belongs 0.283 E-score; to CTGGTAGA, 0.335 E-score; to GTCTACTA, 0.261 E-score.

Regarding CGTCCTAA, the binding signal came to -0.0629 E-score. To AGCGCTAT belongs -0.0624 E-score; to ACAAATAA, 0.333 E-score.

As to CCAAGTGG, the binding signal turned out to be -0.0692 E-score. In the case of AACGGTGG, the binding signal was 0.0395 E-score.

AGACTATC: the binding signal is 0.0106 E-score.

Regarding AACTACCG, the binding signal stood at 0.417 E-score. The same measure for AGTAGGTA: 0.404 E-score. The same measure for ATGTCGGC: 0.0255 E-score; for AATATTCG: 0.255 E-score; for CGCCCAAC: -0.14 E-score. To AAATTCTT belongs 0.0789 E-score; to AGGTAGAG, 0.122 E-score.

CATATTAC: the binding signal stood at 0.289 E-score.

With ATCGTTTA, the binding signal worked out at -0.0103 E-score.

Regarding AAGGTAGT, the binding signal came to 0.354 E-score.

Turning to AGTACTGC, the binding signal was 0.114 E-score. For the sequence GAAGTAGC, the binding signal was determined as 0.182 E-score. To GAATATTC belongs 0.417 E-score; to GTTCTACA, 0.265 E-score. The same measure for CATTAGTA: 0.227 E-score. The same measure for CCTCAGTA: 0.0795 E-score; for CGTAGTAC: 0.202 E-score; for GCATTCCA: -0.149 E-score.

For the sequence GTCGCTTA, the binding signal was found to be -0.0639 E-score.

Consider ATTAGAAA, for which the binding signal was found to be 0.233 E-score. To CAGCTGTA belongs 0.0605 E-score.

Take AAATAGCC: the binding signal is 0.046 E-score.

As for AGAACTAG, the binding signal is 0.298 E-score.

As to CTAAGGGA, the binding signal was found to be -0.154 E-score. The same measure for GGAAACTA: 0.362 E-score. Consider ACTAGAAA, for which the binding signal was determined as 0.344 E-score. For the sequence GTATCCTA, the binding signal is 0.13 E-score. To AATGTAGA belongs 0.389 E-score; to AGTACAAG, 0.217 E-score. The same measure for GAACTACA: 0.222 E-score; for TCAAGTAA: 0.154 E-score. Turning to ATACTGTG, the binding signal was 0.0179 E-score. The same measure for AGTGAAGA: -0.00169 E-score. The same measure for TACTAGAA: 0.375 E-score; for CGTGCGGA: -0.0584 E-score; for CTTTTATC: 0.118 E-score. To GACTAGGA belongs -0.00844 E-score; to ATTACGAG, 0.154 E-score; to CAATTACC, 0.133 E-score. Consider AATAATAG, for which the binding signal was found to be 0.388 E-score. The same measure for GCAGAAAC: -0.0153 E-score; for GTGATATA: 0.25 E-score.

ATTTACTA: the binding signal was 0.459 E-score. The same measure for ACACAAGC: -0.0939 E-score. To CTAAATTA belongs 0.252 E-score.

With AAGGAATC, the binding signal was found to be -0.0168 E-score. To CCAAACGA belongs 0.042 E-score; to ACCTTCAG, -0.119 E-score. For GAAGAAGA, the binding signal is -0.113 E-score. The same measure for TAACTACA: 0.441 E-score; for CATAGGGA: -0.158 E-score; for AGGTGCCA: -0.0282 E-score. To GGTCTAAA belongs 0.0268 E-score; to AAAACCTA, 0.255 E-score; to ACCATCTA, 0.351 E-score.

As to ATAGTATC, the binding signal is 0.321 E-score.

With GTAATTAC, the binding signal was 0.421 E-score. The same measure for GTTAGGTA: 0.191 E-score; for ACTTACAG: -0.0639 E-score. As for ACCTTCTG, the binding signal worked out at -0.0843 E-score.

Regarding GCACTTAC, the binding signal stood at -0.0436 E-score. To CTCTATTA belongs 0.0982 E-score. The same measure for AGACTATA: 0.286 E-score; for ATACAAAA: 0.278 E-score. AAGGTAGG: the binding signal stood at 0.133 E-score. Take ATATAGGG: the binding signal stood at -0.0461 E-score.

On to TAAAGCCA, for which the binding signal was found to be -0.0305 E-score. The same measure for CTGTAGAA: 0.345 E-score; for ACTCGGTA: 0.363 E-score; for ATCAGAGC: -0.105 E-score. To CCGGCGAA belongs -0.00971 E-score. The same measure for ATCTAATA: 0.313 E-score; for CATCTACC: 0.291 E-score; for ATATATTA: 0.467 E-score.

For AGTAGGTC, the binding signal was 0.069 E-score. The same measure for CTAATCAA: 0.165 E-score; for ATGTACAG: 0.3 E-score. The same measure for CAATAATC: 0.0735 E-score; for AGCTCCAG: -0.0852 E-score; for AATTAGTA: 0.416 E-score. With CCCATTGA, the binding signal is -0.11 E-score. With GAAAATAC, the binding signal came to 0.351 E-score. The same measure for TTATGCAA: 0.154 E-score; for CTTACCTC: 0.143 E-score. To ATCTCTAG belongs -0.00242 E-score; to GTATTTAA, 0.285 E-score; to CTATTTTC, 0.344 E-score.

In the case of CTGCAATA, the binding signal was 0.13 E-score. To GTATATGA belongs 0.216 E-score; to ACATAGAC, 0.0568 E-score; to ATTATGTA, 0.358 E-score. Consider CTGTTATA, for which the binding signal came out at 0.308 E-score. The same measure for AATATAAC: 0.193 E-score.
